Experimental data as given in the supplement of paper PMC10646978.
± gives the standard deviation.

Test system: RAW-Dual (murine macrophage reporter line)
Assay: IRF reporter (Lucia luciferase) activity fold change vs agonist alone; higher = enhanced IRF activity
Conditions: modulator concentration 10 µM; agonist: 3'3'-cGAMP 10 ug/mL
Procedure, shortened: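 RAW-Dual murine macrophage reporter cells were plated at 50 000 per well in 384-well plates, pin-transferred compound to 10 μM final, and pre-incubated for 1 hour at 37 °C before a PRR agonist was added and the cells incubated overnight. NF-κB activity was read from supernatant SEAP with QUANTI-Blue at 620 nm absorbance, and IRF activity from Lucia luciferase with QUANTI-Luc by luminescence. Each signal was expressed as fold change by dividing by the mean agonist-only control on the same plate. Two replicate plates were averaged, with errors obtained by propagation.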

**Q.** For COc1ccc(CCNCc2ccc3ccccc3c2)cc1OC, which IRF reporter is on record?
**A.** 0.893 ± 0.045

**Q.** Which IRF reporter does the source give for COc1ccc(CCNCc2cccc3ccccc23)cc1OC here?
**A.** 0.872 ± 0.047

**Q.** How did the IRF reporter turn out when COc1cc2c(c(OC)c1OC)-c1ccc(OC)c(=O)cc1C(NC(C)=O)CC2 (stereo not drawn) was run?
**A.** 0.0948 ± 0.0032

**Q.** For CN1C(=O)NC(=O)C(=Cc2ccc([N+](=O)[O-])s2)C1=O, which IRF reporter is on record?
**A.** 0.895 ± 0.098

**Q.** Which IRF reporter does the source give for CCOC(=O)c1ccccc1-c1ccc(C=C2C(=O)NC(=O)N(c3cccc(C)c3)C2=O)o1 here?
**A.** 1 ± 0.029

**Q.** For CC[C@@H](C(N)=O)N1CCCC1=O, which IRF reporter is on record?
**A.** 1.06 ± 0.17

**Q.** With CC(=O)OC1CN2CCC1CC2.Cl (stereo not drawn) as the compound, how does the IRF reporter read?
**A.** 0.914 ± 0.052

**Q.** COc1ccc(CCNCc2ccc(OC)c(OC)c2OC)cc1OC was tested. Which IRF reporter did it give?
**A.** 0.927 ± 0.16

**Q.** Which IRF reporter does the source give for CC1=C(O)C(=O)C=C2C1=CC=C1C2(C)CCC2(C)C3CC(C)(C(=O)O)CCC3(C)CCC12C (stereo not drawn) here?
**A.** 0.0157 ± 0.0014

**Q.** With CN1C2CCC1CC(OC(=O)[C@H](CO)c1ccccc1)C2 (stereo partly drawn) as the compound, how does the IRF reporter read?
**A.** 0.955 ± 0.069

**Q.** With COc1cc(OC)c(OC)cc1C=O as the compound, how does the IRF reporter read?
**A.** 0.794 ± 0.027

**Q.** How did the IRF reporter turn out when C[C@@H]1CC[C@H]2[C@@H](C)C(=O)O[C@@H]3O[C@@]4(C)CC[C@@H]1[C@]32OO4 was run?
**A.** 1.04 ± 0.048

**Q.** With CC(=O)OC1CCC2(C)C(=CCC3C4CCC(=O)C4(C)CCC32)C1 (stereo not drawn) as the compound, how does the IRF reporter read?
**A.** 0.969 ± 0.031

**Q.** CC12CCC3C(CC=C4CC(O)CCC43C)C1CC(=Cc1cccc(F)c1)C2=O (stereo not drawn) was tested. Which IRF reporter did it give?
**A.** 0.907 ± 0.03

**Q.** How did the IRF reporter turn out when COc1ccc(CNCCc2c[nH]c3ccccc23)c(OC)c1C was run?
**A.** 1.4 ± 0.048

**Q.** Which IRF reporter does the source give for O=[N+]([O-])Nc1ccc(Br)cn1 here?
**A.** 0.961 ± 0.15

**Q.** How did the IRF reporter turn out when CN1C(=O)NC(=O)C(=Cc2ccc([N+](=O)[O-])o2)C1=O was run?
**A.** 0.92 ± 0.066

**Q.** C1CCc2nnnn2CC1 [Prestw-162] was tested. Which IRF reporter did it give?
**A.** 0.941 ± 0.039

**Q.** Which IRF reporter does the source give for CC(C)(C)NCC(O)c1cc(Cl)c(N)c(Cl)c1 (stereo not drawn) [Prestw-345] here?
**A.** 1.03 ± 0.04

**Q.** With NNC(=O)c1ccccc1 as the compound, how does the IRF reporter read?
**A.** 0.929 ± 0.086

Same assay, conditions: modulator concentration 10 µM; agonist: LPS 0.1 ug/mL

**Q.** With CC(=O)Nc1ccc(C(=O)NCC#CCN(C)C)cc1 as the compound, how does the IRF reporter read?
**A.** 1.17 ± 0.29

**Q.** How did the IRF reporter turn out when CC(=O)Oc1ccc(C=Cc2cc(OC(C)=O)cc(OC(C)=O)c2)cc1 was run?
**A.** 0.953 ± 0.088

**Q.** For O=C(O)COc1cc(Cl)c(Cl)cc1Cl, which IRF reporter is on record?
**A.** 1.37 ± 0.18

**Q.** Which IRF reporter does the source give for Cc1ccc(C)c2sc(N3CCN(C)CC3)nc12.Cl here?
**A.** 1.04 ± 0.14

**Q.** For COc1ccccc1CC(=O)N1CCN(Cc2cnnn2-c2ccccc2F)CC1, which IRF reporter is on record?
**A.** 1.14 ± 0.19

**Q.** Which IRF reporter does the source give for Cc1cccc2sc(NC(=O)c3cccn(Cc4ccc(Br)cc4)c3=O)nc12 here?
**A.** 1.32 ± 0.084

**Q.** CCN(CC)CCOC(=O)C(O)(c1ccccc1)c1ccccc1.Cl was tested. Which IRF reporter did it give?
**A.** 1.03 ± 0.3

**Q.** With O=C(NCCN1CCN(c2ccccc2)CC1)c1ccc(F)cc1 as the compound, how does the IRF reporter read?
**A.** 0.94 ± 0.045

**Q.** Which IRF reporter does the source give for c1cc2c(cc1C1OCC3C(c4ccc5c(c4)OCO5)OCC13)OCO2 (stereo not drawn) here?
**A.** 1.22 ± 0.17

**Q.** CN1C2CCC1CC(OC(=O)C(CO)c1ccccc1)C2 (stereo not drawn) was tested. Which IRF reporter did it give?
**A.** 1.24 ± 0.15

**Q.** With COc1cc2c(c(OC)c1OC)-c1ccc(O)c(=O)cc1C(NC(C)=O)CC2 (stereo not drawn) as the compound, how does the IRF reporter read?
**A.** 1.26 ± 0.082

**Q.** With O=C1NC(=O)N(c2ccccc2F)C(=O)C1=Cc1ccc(OCc2ccc([N+](=O)[O-])cc2)c(Cl)c1 as the compound, how does the IRF reporter read?
**A.** 1.22 ± 0.15

**Q.** CCCCCC(=O)NC(Oc1ccc([N+](=O)[O-])cc1)C(Cl)(Cl)Cl (stereo not drawn) was tested. Which IRF reporter did it give?
**A.** 1.06 ± 0.085

**Q.** With C=C1C[C@@H]2[C@H](CC[C@]3(C)C(=O)CC[C@@H]23)[C@@]2(C)C=CC(=O)C=C12 as the compound, how does the IRF reporter read?
**A.** 0.911 ± 0.095

**Q.** How did the IRF reporter turn out when O=C1NC(=O)C(=Cc2cccn2-c2ccc(Br)cc2)C(=O)N1 was run?
**A.** 0.91 ± 0.14

**Q.** Which IRF reporter does the source give for CC(C)N(CCC(C(N)=O)(c1ccccc1)c1ccccn1)C(C)C (stereo not drawn) here?
**A.** 0.94 ± 0.2

**Q.** With CCNCC.O=C(O)Cc1ccccc1Nc1c(Cl)cccc1Cl as the compound, how does the IRF reporter read?
**A.** 1.21 ± 0.43

**Q.** With Cc1cc(N2CCNCC2)c2ccccc2n1 as the compound, how does the IRF reporter read?
**A.** 1.15 ± 0.31

**Q.** With COc1ccc(CCNCc2ccc3ccccc3c2)cc1OC as the compound, how does the IRF reporter read?
**A.** 1.17 ± 0.12

**Q.** COc1ccc(CCNCc2cccc3ccccc23)cc1OC was tested. Which IRF reporter did it give?
**A.** 1.32 ± 0.093

**Q.** COc1cc2c(c(OC)c1OC)-c1ccc(OC)c(=O)cc1C(NC(C)=O)CC2 (stereo not drawn) was tested. Which IRF reporter did it give?
**A.** 1.87 ± 0.21

**Q.** CN1C(=O)NC(=O)C(=Cc2ccc([N+](=O)[O-])s2)C1=O was tested. Which IRF reporter did it give?
**A.** 0.925 ± 0.12

**Q.** How did the IRF reporter turn out when CCOC(=O)c1ccccc1-c1ccc(C=C2C(=O)NC(=O)N(c3cccc(C)c3)C2=O)o1 was run?
**A.** 1.2 ± 0.14

**Q.** For CC[C@@H](C(N)=O)N1CCCC1=O, which IRF reporter is on record?
**A.** 0.88 ± 0.075

**Q.** For CC(=O)OC1CN2CCC1CC2.Cl (stereo not drawn), which IRF reporter is on record?
**A.** 0.869 ± 0.15

**Q.** COc1ccc(CCNCc2ccc(OC)c(OC)c2OC)cc1OC was tested. Which IRF reporter did it give?
**A.** 1.01 ± 0.044

**Q.** For CC1=C(O)C(=O)C=C2C1=CC=C1C2(C)CCC2(C)C3CC(C)(C(=O)O)CCC3(C)CCC12C (stereo not drawn), which IRF reporter is on record?
**A.** 0.116 ± 0.081

**Q.** For CN1C2CCC1CC(OC(=O)[C@H](CO)c1ccccc1)C2 (stereo partly drawn), which IRF reporter is on record?
**A.** 0.968 ± 0.088

**Q.** How did the IRF reporter turn out when COc1cc(OC)c(OC)cc1C=O was run?
**A.** 1.02 ± 0.11

**Q.** How did the IRF reporter turn out when C[C@@H]1CC[C@H]2[C@@H](C)C(=O)O[C@@H]3O[C@@]4(C)CC[C@@H]1[C@]32OO4 was run?
**A.** 1.13 ± 0.065

**Q.** How did the IRF reporter turn out when CC(=O)OC1CCC2(C)C(=CCC3C4CCC(=O)C4(C)CCC32)C1 (stereo not drawn) was run?
**A.** 1.08 ± 0.095

**Q.** How did the IRF reporter turn out when CC12CCC3C(CC=C4CC(O)CCC43C)C1CC(=Cc1cccc(F)c1)C2=O (stereo not drawn) was run?
**A.** 1.61 ± 0.13

**Q.** How did the IRF reporter turn out when COc1ccc(CNCCc2c[nH]c3ccccc23)c(OC)c1C was run?
**A.** 3.32 ± 0.42

**Q.** With O=[N+]([O-])Nc1ccc(Br)cn1 as the compound, how does the IRF reporter read?
**A.** 1.09 ± 0.064

**Q.** For CN1C(=O)NC(=O)C(=Cc2ccc([N+](=O)[O-])o2)C1=O, which IRF reporter is on record?
**A.** 1.24 ± 0.14

**Q.** Which IRF reporter does the source give for C1CCc2nnnn2CC1 [Prestw-162] here?
**A.** 1.11 ± 0.17

**Q.** Which IRF reporter does the source give for CC(C)(C)NCC(O)c1cc(Cl)c(N)c(Cl)c1 (stereo not drawn) [Prestw-345] here?
**A.** 0.886 ± 0.06

**Q.** NNC(=O)c1ccccc1 was tested. Which IRF reporter did it give?
**A.** 0.914 ± 0.15
